# Laboratory results published in PMC11062922 (Nature Chemical Biology, 2023).
# Like-named read-outs stand apart in the source and are kept apart here.
# Experiments:
# Parameters in all cases: species or system human, MV4-11 + K-562 + COLO205 + SK-N-BE2 + OVCAR-8
# AKT1 = conditions: read-out: apparent Kd; compound concentrations: 100 nM and 1000 nM (sheet 'Samples'), CATDS: 0.123501580073808; n = 1
# AKT2 = conditions: read-out: apparent Kd, compound concentrations: 100 nM and 1000 nM (sheet 'Samples'), n = 1
# MAP2K1 = conditions: read-out: apparent Kd; compound concentrations: 100 nM and 1000 nM (sheet 'Samples'), CATDS: 9.8973729248026707E-2; n = 1
# MAP2K2 = conditions: read-out: apparent Kd; compound concentrations: 100 nM and 1000 nM (sheet 'Samples'), CATDS: 0.112091584059978; n = 1
# NCL = conditions: read-out: apparent Kd; compound concentrations: 100 nM and 1000 nM (sheet 'Samples'), CATDS: 0.116162101404393; n = 1
# PIK3C3 = conditions: read-out: apparent Kd; compound concentrations: 100 nM and 1000 nM (sheet 'Samples'), CATDS: 0.115592517664726; n = 1
# PIK3CB = conditions: read-out: apparent Kd; compound concentrations: 100 nM and 1000 nM (sheet 'Samples'), CATDS: 0.13740958062808101; n = 1
# PYGL = conditions: read-out: apparent Kd, n = 1
# TAOK3 = conditions: read-out: apparent Kd; compound concentrations: 100 nM and 1000 nM (sheet 'Samples'), CATDS: 0.106339903242866; n = 1
# AKT3 = conditions: read-out: apparent Kd; compound concentrations: 100 nM and 1000 nM (sheet 'Samples'), CATDS: 2.7204551549319601E-2; n = 1
# CIT = conditions: read-out: apparent Kd; compound concentrations: 100 nM and 1000 nM (sheet 'Samples'), CATDS: 2.7482144104810799E-2; n = 1
# GSK3A = conditions: read-out: apparent Kd; compound concentrations: 100 nM and 1000 nM (sheet 'Samples'), CATDS: 6.2878990302183399E-2; n = 1
# GSK3B = conditions: read-out: apparent Kd; compound concentrations: 100 nM and 1000 nM (sheet 'Samples'), CATDS: 5.5559924345407602E-2; n = 1
# LATS1 = conditions: read-out: apparent Kd; compound concentrations: 100 nM and 1000 nM (sheet 'Samples'), CATDS: 4.8333915347555698E-2; n = 1
# MARK2 = conditions: read-out: apparent Kd; compound concentrations: 100 nM and 1000 nM (sheet 'Samples'), CATDS: 4.76140671076506E-2; n = 1
# MARK3 = conditions: read-out: apparent Kd; compound concentrations: 100 nM and 1000 nM (sheet 'Samples'), CATDS: 5.1082901600924303E-2; n = 1
# MARK4 = conditions: read-out: apparent Kd; compound concentrations: 100 nM and 1000 nM (sheet 'Samples'), CATDS: 4.9590510521074001E-2; n = 1
# PAK4 = conditions: read-out: apparent Kd; compound concentrations: 100 nM and 1000 nM (sheet 'Samples'), CATDS: 0.104490197523791; n = 1
# PAK6 = conditions: read-out: apparent Kd; compound concentrations: 100 nM and 1000 nM (sheet 'Samples'), CATDS: 0.160954118330599; n = 1
# PKN1 = conditions: read-out: apparent Kd; compound concentrations: 100 nM and 1000 nM (sheet 'Samples'), CATDS: 6.8915050548370396E-2; n = 1
# PRKAA2 = conditions: read-out: apparent Kd; compound concentrations: 100 nM and 1000 nM (sheet 'Samples'), CATDS: 2.6285000431917799E-2; n = 1
# PRKACA = conditions: read-out: apparent Kd; compound concentrations: 100 nM and 1000 nM (sheet 'Samples'), CATDS: 4.9144940605522901E-2; n = 1
# PRKAG2 = conditions: read-out: apparent Kd; compound concentrations: 100 nM and 1000 nM (sheet 'Samples'), CATDS: 2.7426405634362501E-2; n = 1
# PRKCB = conditions: read-out: apparent Kd; compound concentrations: 100 nM and 1000 nM (sheet 'Samples'), CATDS: 2.6716167566890599E-2; n = 1
# PRKCD = conditions: read-out: apparent Kd; compound concentrations: 100 nM and 1000 nM (sheet 'Samples'), CATDS: 3.7280479553999199E-2; n = 1
# PRKCQ = conditions: read-out: apparent Kd; compound concentrations: 100 nM and 1000 nM (sheet 'Samples'), CATDS: 2.7638944484762E-2; n = 1
# PRKG1 = conditions: read-out: apparent Kd; compound concentrations: 100 nM and 1000 nM (sheet 'Samples'), CATDS: 7.0196377588655406E-2; n = 1
# PRKX = conditions: read-out: apparent Kd; compound concentrations: 100 nM and 1000 nM (sheet 'Samples'), CATDS: 0.203063152086782; n = 1
# RPS6KA4 = conditions: read-out: apparent Kd; compound concentrations: 100 nM and 1000 nM (sheet 'Samples'), CATDS: 3.80124112320347E-2; n = 1
# ADRBK1 = conditions: read-out: apparent Kd; compound concentrations:100 nM and 1000 nM (sheet 'Samples'); n = 1
# MAPK14 = conditions: read-out: apparent Kd; compound concentrations:100 nM and 1000 nM (sheet 'Samples'); n = 1
# PIK3C2A = conditions: read-out: apparent Kd; compound concentrations:100 nM and 1000 nM (sheet 'Samples'); n = 1
# PRKCI = conditions: read-out: apparent Kd; compound concentrations:100 nM and 1000 nM (sheet 'Samples'); n = 1
# RPS6KA3 = conditions: read-out: apparent Kd; compound concentrations:100 nM and 1000 nM (sheet 'Samples'); n = 1
# STK16 = conditions: read-out: apparent Kd; compound concentrations:100 nM and 1000 nM (sheet 'Samples'); n = 1
compound,measurement,setting,value
Cc1nc(Nc2cnn(C3CCNCC3)c2)nc2c1N(C)C(=O)c1cc3ccccc3cc1N2C [HTH-01-015],potency estimated from few doses,AKT1,1.31 µM
same,potency estimated from few doses,AKT2; CATDS: 0.10314044451286999,1.87 µM
same,potency estimated from few doses,MAP2K1,2.06 µM
same,potency estimated from few doses,MAP2K2,1.58 µM
same,potency estimated from few doses,NCL,1.47 µM
same,potency estimated from few doses,PIK3C3,1.48 µM
same,potency estimated from few doses,PIK3CB,1.08 µM
same,potency estimated from few doses,"PYGL; compound concentrations: 100 nM and 1000 nM (sheet 'Samples'), CATDS: 9.7642966529981307E-2",2.12 µM
same,potency estimated from few doses,TAOK3,1.76 µM
CCn1c(-c2nonc2N)nc2c(C#CC(C)(C)O)ncc(OC3CCNCC3)c21.O=C(O)C(F)(F)F [GSK619487A],potency estimated from few doses,AKT2; CATDS: 4.2627279294918302E-2,0.0915 µM
same,potency estimated from few doses,AKT3,1.3 µM
same,potency estimated from few doses,CIT,1.19 µM
same,potency estimated from few doses,GSK3A,0.0269 µM
same,potency estimated from few doses,GSK3B,0.038 µM
same,potency estimated from few doses,LATS1,0.0586 µM
same,potency estimated from few doses,MARK2,0.0616 µM
same,potency estimated from few doses,MARK3,0.049 µM
same,potency estimated from few doses,MARK4,0.0539 µM
same,potency estimated from few doses,PAK4,0.00755 µM
same,potency estimated from few doses,PAK6,0.00274 µM
same,potency estimated from few doses,PKN1,0.0211 µM
same,potency estimated from few doses,PRKAA2,1.81 µM
same,potency estimated from few doses,PRKACA,0.0555 µM
same,potency estimated from few doses,PRKAG2,1.21 µM
same,potency estimated from few doses,PRKCB,1.54 µM
same,potency estimated from few doses,PRKCD,0.162 µM
same,potency estimated from few doses,PRKCQ,1.13 µM
same,potency estimated from few doses,PRKG1,0.0201 µM
same,potency estimated from few doses,PRKX,0.00158 µM
same,potency estimated from few doses,RPS6KA4,0.148 µM
CCCC(=O)Nc1n[nH]c2ncccc12 [SB-601436],potency estimated from few doses,ADRBK1,2.14 µM
same,potency estimated from few doses,MAPK14,1.31 µM
same,potency estimated from few doses,PIK3C2A,2.47 µM
same,potency estimated from few doses,PRKCI,2.08 µM
same,potency estimated from few doses,PYGL; compound concentrations:100 nM and 1000 nM (sheet 'Samples'),2.17 µM
same,potency estimated from few doses,RPS6KA3,1.89 µM
same,potency estimated from few doses,STK16,1.48 µM
